Screening results (PubChem BioAssay)
Most compounds without a hit are left out; they make up all but 5.7% or so of the library.
KB-3-1 cytotox: kills parental KB-3-1 adenocarcinoma cells | KB-3-1 viability, CellTiter-Glo ATP luminescence, 72 h | Potency, µM (top dose mostly 46.1 µM), most hits filed as cytotoxic | actives 1.4% (n = 400,000); further: nearly all actives have a fitted effect of over 60% in size
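Parental KB-3-1 adenocarcinoma cells in phenol-red-free DMEM with 10% FBS were pin-treated with compounds at several concentrations, incubated 72 h at 37 °C, and viability read by CellTiter-Glo luminescence; concentration-effect curves were fitted after normalization.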
HT1080 IDH1KD tx: kills HT-1080 cells with IDH1 knockdown | actives 2% (n = 360,000) | Potency, µM (top dose mostly 46.1 µM), without a hit: top-dose activity, negative = toxicity, actives largely listed as cytotoxic | HT-1080 IDH1 knockdown viability, ATP luminescence, 48 h;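 further: 0% = DMSO wells and -100% = cell-free medium wells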
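Assay cells: HT-1080 with IDH1 knockdown, 750 per well, RPMI/5% FBS. Exposure: 48 h at 37 °C following 2 h pre-incubation. Read: CellTiter-Glo luminescence; fitted concentration-response, curve class assigned.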
HT1080NT lethal: kills 2HG-producing HT-1080-NT fibrosarcoma cells; Potency, µM (series often up to 46.1 µM), without a hit: at the top dose activity, negative = less viability, actives largely listed as cytotoxic; AID 686970; actives 1.6% (n = 360,000); HT-1080-NT fibrosarcoma viability, CellTiter-Glo ATP luminescence, 48 h;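 further: NT is the 2HG producing partner of a matched IDH1 knockdown line; 0% = DMSO-treated cells and -100% = media-only wells without cells; nearly all actives have a fitted effect of over 55% in size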
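HT-1080-NT; 750 cells/well; 5% FBS RPMI; 48 h compound, 37 degrees C; CellTiter-Glo luminescence; curve fitting and curve-class assignment.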
KB-V1 cytotox: KB-V1 MDR subline cytotoxicity; actives 3.4% (n = 400,000); Potency, µM (top dose mostly 46.1 µM), actives largely listed as cytotoxic; KB-V1 MDR cells viability, CellTiter-Glo, 72 h; further: nearly all actives have a fitted effect of over 60% in size
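KB-V1 MDR subline cells in DMEM (phenol-red free, 10% FBS) exposed to compounds in qHTS concentration series for 72 h at 37 degrees C. Viability read by CellTiter-Glo luminescence; concentration-effect curves fitted after normalization and correction.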
An asterisk follows results filed as active; i = inactive; ? = inconclusive; . = not tested or not shown. The call rests on the fitted dose curve; in most records, active means well fitted curve in the direction sought with a large enough effect; inconclusive means small, poorly fitted or top-dose-only effect, or another doubt; inactive means no such curve, though single readings can be large; an effect the other way counts as inactive or inconclusive. Unless noted, on the % scale 0 is the no-effect control and ±100 the full control effect; potency means the concentration at half of the fitted maximal effect.

SMILES	KB-3-1 cytotox	HT1080 IDH1KD tx	HT1080NT lethal	KB-V1 cytotox
CCCCn1c(O)c(C(CC)=NCc2ccc(F)cc2)c(=O)[nH]c1=O	?	-10.1%	0.9%	10.3µM*
C=CCc1cc(C=C2C(=O)NC(=O)NC2=O)cc(OC)c1OCc1ccc(C(=O)O)cc1	i	7.9%	-5.5%	i
CCOC(=O)[C@]12Cc3ccsc3[C@H]1N(Cc1ccccc1)C(=O)c1ccccc12	?	-0.3%	-6.6%	?
N#Cc1cc(NC(=O)c2ccc(Cl)cc2)ccc1Sc1ccccc1	?	20.6µM*	?	i
CC(=O)OC1CC(OC2C(O)CC(OC3C(O)CC(OC4CCC5(C)C(CCC6C5CCC5(C)C(C7=CC(=O)OC7)C(O)CC65O)C4)OC3C)OC2C)OC(C)C1OC1OC(CO)C(O)C(O)C1O (stereo not given)	1.16µM*	1.3µM*	0.651µM*	?
Cc1cccc(N2C(=O)NC(=O)/C(=C\c3cc(C)n(-c4sc5c(c4C#N)CCCC5)c3C)C2=O)c1C	i	16.4µM*	?	?
O=C(CN1CCN(CC(=O)Nc2ccc(OCc3ccccc3)cc2)CC1)Nc1ccc(F)cc1	i	?	?	3.66µM*
O=C(COc1ccccc1)N1CCN(Cc2c[nH]c3ccccc23)CC1	i	-12.2%	-9.6%	i
COc1ccc(OCC(=O)N2CCN(C/C=C/c3ccccc3)CC2)cc1	i	0.1%	2.4%	i
CCOC(=O)[C@]12Cc3c(cc(OC)c(OC)c3OC)[C@H]1N(C)C(=O)c1ccccc12	?	1.1%	10.7%	i
N#Cc1cc2c(nc1SCC(=O)Nc1ccc(F)c(Cl)c1)C1CCN2CC1	i	.	.	14.6µM*
Cc1ccccc1NCC(=O)N/N=C/C(Br)=C/c1ccccc1	?	17.8µM*	?	?
CCOC(=O)[C@]12Cc3cc(OC)ccc3[C@H]1N(C)C(=O)c1ccccc12	?	13.8%	8.6%	?
Cc1cccc(-n2c(O)c(/C=C3/C(c4ccccc4)=Nc4ccccc43)c(=O)[nH]c2=O)c1	5.17µM*	5.8µM*	16.4µM*	?
COc1ccc(CNCCC(c2ccc(OC(C)C)cc2)C(C)C)cc1OC (stereo not given)	?	?	?	5.17µM*
C/C(=N\NC(N)=S)C12CC3CC(CC(C3)C1)C2	i	6.31µM*	5.01µM*	i
O=[N+]([O-])c1[nH]cnc1Br	i	1.9%	-4.8%	i
Cc1cc(-c2ccccc2)cc(C)[n+]1Cc1ccccc1	5.8µM*	-25.8%	-0.8%	i
Nc1ccccc1C(=O)OCC(=O)N1CCc2ccccc21	i	18.1%	14.2%	i
Cc1oc2cc3oc(=O)c(CCC(=O)N4CCCCC4)c(C)c3cc2c1C	i	.	.	i
CC1=C(O)C(=O)C=C2C1=CC=C1C2(C)CCC2(C)C3CC(C)(C(=O)O)CCC3(C)CCC12C (stereo not given)	?	1.64µM*	4.61µM*	?
Cc1cccc(C)c1-n1nnnc1C(C1CC1)N1CCC2(CC1)C(=O)NCN2c1ccccc1 (stereo not given)	i	?	?	i
CN(C)C(=O)Oc1ccc(OCc2nc3ccccc3[nH]2)cc1	?	6.51µM*	7.31µM*	11.6µM*
Cc1cc(C)c(C)c(C(O)(C(=O)O)c2ccccc2)c1 (stereo not given)	i	-7.8%	9.5%	i
CCn1c(=O)oc2cc(NC(=O)CCl)ccc21	?	5.17µM*	8.2µM*	?
SMILES	KB-3-1 cytotox	HT1080 IDH1KD tx	HT1080NT lethal	KB-V1 cytotox
CC(=O)O/C(=C1\CC2C3CC=C4CC(OC(C)=O)CCC4(C)C3CCC2(C)C1=O)C(F)(F)F (stereo not given)	?	-5.6%	0.7%	10.3µM*
N#CSCC(=O)N1c2ccccc2CCc2ccccc21	?	23.1µM*	?	23.1µM*
COc1cc(C(=O)OCc2cc(=O)c(O)co2)ccc1OC(F)F	i	-20.8%	?	i
Cc1sc(NC(=O)Cn2c(=O)oc3ccccc32)nc1-c1ccc(Cl)cc1	?	?	?	i
CC(C)(O)C1C2OC(=O)C1C1(O)CC3OC34C(=O)OC2C14C (stereo not given)	i	-0.5%	-12.7%	i
CCCc1c(-c2ccccc2F)ncn1CCc1ccccc1OC	?	?	?	16.4µM*
COc1ccc(CCN)cc1OC	i	-3.7%	9.7%	i
COc1ccc(CN2CCN(C(=O)COc3cccc(C)c3)CC2)c(OC)c1	i	-17.6%	4.5%	2.31µM*
Fc1cccc(CNCCc2c[nH]c3ccccc23)c1	i	1.6%	1.3%	i
CCOC(=O)[C@]12Cc3c(cc(OC)c(OC)c3OC)[C@H]1N(Cc1ccccc1)C(=O)c1ccccc12	i	-5.6%	-13.9%	?
C[C@@H]1CN([C@H](C)CO)C(=O)c2c(c3ccccc3n2C)-c2ccccc2CO[C@H]1CN(C)Cc1ccc(-c2ccccc2)cc1	?	16.4µM*	20.6µM*	?
O=C(COc1ccccc1)N1CCN(C/C=C/c2ccccc2)CC1	i	1.5%	2.8%	16.4µM*
NC(=O)C1(N2CCCCC2)CCN(CC(=O)Nc2ccc(Oc3ccccc3)cc2)CC1	?	?	-26.1%	13µM*
Cc1ccccc1-n1c(O)c(C=Nc2ccc(N(C)C)cc2)c(=O)[nH]c1=O	i	-0.9%	-0.3%	2.31µM*
CCC(C)C(=O)N[C@@H](c1ccccc1)[C@@H](O)C(=O)O[C@H]1C[C@@]2(O)[C@@H](OC(=O)c3ccccc3)C3[C@](C)(C(=O)[C@H](OC(C)=O)C(=C1C)C2(C)C)[C@@H](O)C[C@H]1OC[C@@]31OC(C)=O (stereo not given in full)	0.0065µM*	?	0.184µM*	i
CCC1([N+](=O)[O-])COP(N)(=O)OC1 (stereo not given)	i	23.6%	7.1%	i
c1coc(CN2Cc3ccccc3-n3nncc3C2)c1	i	-1.0%	3.3%	i
CCOC(=O)[C@]12Cc3ccc4ccccc4c3[C@H]1N(Cc1ccccc1)C(=O)c1ccccc12	?	0.6%	-8.7%	i
CC1(C)CC(=O)CC(C)(C)N1O	?	3.7%	11.3%	i
